In paper PMC7862700, “An all-to-all approach to the identification of sequence-specific readers for epigenetic DNA modifications on cytosine” one finds binding signal data, which are given here for 1 sequence.

What all share (experiment): DAPPL (digital affinity profiling via proximity ligation, sequencing); 10 mM Tris-HCl pH 7.5, 50 mM NaCl, 1 mM DTT, 4% glycerol, room temperature, 30 min; GST-TFs on glutathione beads, 16-mer random dsDNA library, 0.1% formaldehyde crosslink after washing; high values mean tight binding
One assay addresses T1, FEV (Homo sapiens, UniProt Q99581 1-238).
T1 sequence: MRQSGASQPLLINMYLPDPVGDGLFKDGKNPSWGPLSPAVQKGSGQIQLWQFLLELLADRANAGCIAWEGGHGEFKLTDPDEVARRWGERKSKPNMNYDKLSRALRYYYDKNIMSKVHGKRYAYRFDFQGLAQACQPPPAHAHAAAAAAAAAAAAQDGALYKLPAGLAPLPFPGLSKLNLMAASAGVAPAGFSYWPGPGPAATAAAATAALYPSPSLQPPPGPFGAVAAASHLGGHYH
The settings on record: protein: recombinant; tags: N-terminal GST; dsDNA, one strand shown. Put shortly: (§1)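 Beads coated with glutathione captured GST-fused human transcription factors that had been expressed in yeast, and the factors were then given DNA barcodes and pooled with a tag-only sample. The pools were incubated with 200 nmole of a random double-stranded 16-mer DNA library in Tris/NaCl/DTT/glycerol buffer for 30 min at room temperature, washed, crosslinked with 0.1% formaldehyde and proximity-ligated with BsaI/T4 ligase at 37 °C for 1 h. PCR amplification and Illumina NextSeq500 sequencing came last. Binding signal is each hexamer's read frequency for a factor divided by its frequency for the tag-only sample.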

Another assay addresses ETV5 (Homo sapiens, UniProt P41161 1-510). The settings on record: protein: recombinant; tags: N-terminal GST; dsDNA, one strand shown. The method, boiled down: as §1
A further assay deals with HSF1 (Homo sapiens, UniProt Q00613 1-529). The note with it: protein: recombinant; tags: N-terminal GST; chain copies: 3; dsDNA, one strand shown. Put shortly: as §1
Sequence of HSF1 (Q00613 whole entry): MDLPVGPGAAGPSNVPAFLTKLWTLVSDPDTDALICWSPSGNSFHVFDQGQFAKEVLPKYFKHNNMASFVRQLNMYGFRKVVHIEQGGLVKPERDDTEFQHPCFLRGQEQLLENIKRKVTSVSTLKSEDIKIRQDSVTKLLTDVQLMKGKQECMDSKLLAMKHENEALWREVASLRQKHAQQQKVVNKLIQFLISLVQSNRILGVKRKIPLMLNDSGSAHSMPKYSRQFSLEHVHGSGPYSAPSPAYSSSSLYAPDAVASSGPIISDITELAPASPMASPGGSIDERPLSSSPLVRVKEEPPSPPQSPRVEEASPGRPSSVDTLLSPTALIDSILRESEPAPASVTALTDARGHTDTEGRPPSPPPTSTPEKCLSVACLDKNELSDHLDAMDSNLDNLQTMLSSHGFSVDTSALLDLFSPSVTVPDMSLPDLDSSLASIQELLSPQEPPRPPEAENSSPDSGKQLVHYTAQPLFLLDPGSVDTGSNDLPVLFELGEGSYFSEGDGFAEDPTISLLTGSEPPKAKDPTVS
Another assay deals with T2, SPIC (Homo sapiens, UniProt Q8N5J4 1-248).
T2 sequence: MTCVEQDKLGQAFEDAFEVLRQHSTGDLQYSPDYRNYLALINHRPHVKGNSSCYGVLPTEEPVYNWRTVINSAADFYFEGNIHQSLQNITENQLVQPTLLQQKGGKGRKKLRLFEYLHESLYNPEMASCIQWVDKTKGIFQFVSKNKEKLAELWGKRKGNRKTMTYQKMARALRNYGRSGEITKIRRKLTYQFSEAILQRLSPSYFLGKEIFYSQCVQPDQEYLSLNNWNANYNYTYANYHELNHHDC
The settings on record: protein: recombinant; tags: N-terminal GST; dsDNA, one strand shown. Put shortly:
as §1

The target in the next assay is ELF4 (Homo sapiens, UniProt Q99607 1-663). The note with it: protein: recombinant; tags: N-terminal GST; dsDNA, one strand shown. The method, boiled down: as §1
Sequence of ELF4 (Q99607 whole entry): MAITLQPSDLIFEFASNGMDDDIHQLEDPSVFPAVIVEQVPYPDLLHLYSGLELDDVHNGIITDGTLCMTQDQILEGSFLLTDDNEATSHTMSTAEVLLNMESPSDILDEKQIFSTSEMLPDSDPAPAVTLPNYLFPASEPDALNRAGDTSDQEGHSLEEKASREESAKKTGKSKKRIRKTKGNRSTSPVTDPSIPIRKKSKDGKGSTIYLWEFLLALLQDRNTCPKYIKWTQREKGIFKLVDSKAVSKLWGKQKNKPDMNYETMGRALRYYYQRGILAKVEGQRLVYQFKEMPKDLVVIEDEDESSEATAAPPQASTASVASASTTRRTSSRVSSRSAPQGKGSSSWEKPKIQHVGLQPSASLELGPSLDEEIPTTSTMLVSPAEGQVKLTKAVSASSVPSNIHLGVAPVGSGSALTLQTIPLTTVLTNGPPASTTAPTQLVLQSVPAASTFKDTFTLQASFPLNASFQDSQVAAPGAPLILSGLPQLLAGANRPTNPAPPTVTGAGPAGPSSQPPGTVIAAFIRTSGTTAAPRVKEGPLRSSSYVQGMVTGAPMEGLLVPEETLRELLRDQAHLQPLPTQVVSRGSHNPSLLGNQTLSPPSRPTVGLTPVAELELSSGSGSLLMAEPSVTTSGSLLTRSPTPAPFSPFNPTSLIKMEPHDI
The next assay has as its target T3, ELK4 (Homo sapiens, UniProt P28324-2 1-405).
T3 sequence: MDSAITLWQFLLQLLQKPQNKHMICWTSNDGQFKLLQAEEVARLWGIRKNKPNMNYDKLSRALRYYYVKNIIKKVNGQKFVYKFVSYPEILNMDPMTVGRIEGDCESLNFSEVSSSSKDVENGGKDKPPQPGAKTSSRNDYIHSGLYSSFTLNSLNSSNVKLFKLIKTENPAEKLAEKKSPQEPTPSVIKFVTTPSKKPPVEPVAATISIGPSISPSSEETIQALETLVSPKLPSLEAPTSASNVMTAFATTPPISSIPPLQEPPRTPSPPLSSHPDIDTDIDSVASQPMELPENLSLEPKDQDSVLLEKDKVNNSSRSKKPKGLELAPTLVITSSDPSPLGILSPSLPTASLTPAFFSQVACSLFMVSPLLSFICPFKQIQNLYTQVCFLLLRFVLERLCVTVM
The settings on record: protein: recombinant; tags: N-terminal GST; dsDNA, one strand shown. The method, boiled down: as §1

The target of another assay is T4, ETV2 (Homo sapiens, UniProt O00321 1-342).
T4 sequence: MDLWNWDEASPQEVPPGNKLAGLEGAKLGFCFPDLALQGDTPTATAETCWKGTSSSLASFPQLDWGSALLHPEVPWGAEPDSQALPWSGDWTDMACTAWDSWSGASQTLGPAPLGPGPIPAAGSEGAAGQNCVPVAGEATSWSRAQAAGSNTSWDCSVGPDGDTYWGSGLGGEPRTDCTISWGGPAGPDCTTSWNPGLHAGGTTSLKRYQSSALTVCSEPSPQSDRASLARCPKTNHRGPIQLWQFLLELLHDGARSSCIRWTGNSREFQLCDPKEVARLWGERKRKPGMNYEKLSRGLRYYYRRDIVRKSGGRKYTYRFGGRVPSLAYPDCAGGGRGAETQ
The note with it: protein: recombinant; tags: N-terminal GST; dsDNA, one strand shown. The method, boiled down: as §1

A further assay addresses T5, ELF3 (Homo sapiens, UniProt P78545 1-371).
T5 sequence: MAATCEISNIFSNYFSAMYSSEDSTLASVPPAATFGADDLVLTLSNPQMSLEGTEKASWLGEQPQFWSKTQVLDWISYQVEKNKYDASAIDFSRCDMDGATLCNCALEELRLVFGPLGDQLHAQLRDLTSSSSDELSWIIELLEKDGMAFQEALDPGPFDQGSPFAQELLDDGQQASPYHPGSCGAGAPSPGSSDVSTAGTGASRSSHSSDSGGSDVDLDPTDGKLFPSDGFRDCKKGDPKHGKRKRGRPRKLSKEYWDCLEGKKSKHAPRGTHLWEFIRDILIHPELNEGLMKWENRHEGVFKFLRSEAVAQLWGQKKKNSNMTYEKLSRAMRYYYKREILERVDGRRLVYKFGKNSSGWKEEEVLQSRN
The note with it: protein: recombinant; tags: N-terminal GST; dsDNA, one strand shown. The method, boiled down: as §1

For the next assay, the target named is CRX (Homo sapiens, UniProt O43186 1-299). The settings on record: protein: recombinant; tags: N-terminal GST; dsDNA, one strand shown. Put shortly: as §1
Sequence of CRX (O43186 whole entry): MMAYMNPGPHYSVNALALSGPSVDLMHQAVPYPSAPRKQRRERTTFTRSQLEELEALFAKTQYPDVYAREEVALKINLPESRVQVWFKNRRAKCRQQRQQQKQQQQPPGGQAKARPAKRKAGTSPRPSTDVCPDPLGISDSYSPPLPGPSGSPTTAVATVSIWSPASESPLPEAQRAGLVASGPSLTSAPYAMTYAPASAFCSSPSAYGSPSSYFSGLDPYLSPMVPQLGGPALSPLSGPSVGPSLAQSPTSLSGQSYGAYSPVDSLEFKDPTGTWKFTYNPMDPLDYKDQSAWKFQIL
For another assay, the target named is ETV1 (Homo sapiens, UniProt P50549 1-477). The settings on record: protein: recombinant; tags: N-terminal GST; dsDNA, one strand shown. Put shortly:
as §1

The target in another assay is T6, ERF (Homo sapiens, UniProt P50548 1-548).
T6 sequence: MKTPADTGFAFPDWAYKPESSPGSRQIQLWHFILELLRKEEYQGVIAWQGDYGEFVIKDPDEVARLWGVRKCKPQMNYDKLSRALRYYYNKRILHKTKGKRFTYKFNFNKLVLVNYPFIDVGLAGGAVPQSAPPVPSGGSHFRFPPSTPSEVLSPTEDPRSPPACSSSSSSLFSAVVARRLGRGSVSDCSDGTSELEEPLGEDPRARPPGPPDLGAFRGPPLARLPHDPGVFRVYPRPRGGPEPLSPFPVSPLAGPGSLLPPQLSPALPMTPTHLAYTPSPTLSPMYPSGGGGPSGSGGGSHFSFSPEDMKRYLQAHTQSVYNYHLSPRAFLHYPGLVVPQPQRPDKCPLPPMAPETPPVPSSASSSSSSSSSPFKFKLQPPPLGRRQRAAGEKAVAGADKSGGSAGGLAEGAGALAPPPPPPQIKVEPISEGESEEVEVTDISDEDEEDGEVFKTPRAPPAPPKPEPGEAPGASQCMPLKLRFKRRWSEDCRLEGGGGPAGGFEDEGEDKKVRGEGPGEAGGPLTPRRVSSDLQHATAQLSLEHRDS
The note with it: protein: recombinant; tags: N-terminal GST; dsDNA, one strand shown. Put shortly: as §1

Another assay has as its target T7, ETV3L (Homo sapiens, UniProt Q6ZN32 1-361).
T7 sequence: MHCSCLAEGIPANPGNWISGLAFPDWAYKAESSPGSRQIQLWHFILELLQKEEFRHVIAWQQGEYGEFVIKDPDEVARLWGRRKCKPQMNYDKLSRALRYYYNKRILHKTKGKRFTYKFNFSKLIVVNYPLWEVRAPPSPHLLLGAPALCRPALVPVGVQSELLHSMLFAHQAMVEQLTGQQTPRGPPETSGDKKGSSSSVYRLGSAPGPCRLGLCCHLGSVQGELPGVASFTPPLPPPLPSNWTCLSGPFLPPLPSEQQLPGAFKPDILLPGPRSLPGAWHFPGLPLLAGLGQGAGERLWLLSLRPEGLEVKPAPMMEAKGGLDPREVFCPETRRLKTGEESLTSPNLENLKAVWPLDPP
The note with it: protein: recombinant; tags: N-terminal GST; dsDNA, one strand shown. The method, boiled down:
as §1

For another assay, the target named is T8, ETS2 (Homo sapiens, UniProt P15036 1-469).
T8 sequence: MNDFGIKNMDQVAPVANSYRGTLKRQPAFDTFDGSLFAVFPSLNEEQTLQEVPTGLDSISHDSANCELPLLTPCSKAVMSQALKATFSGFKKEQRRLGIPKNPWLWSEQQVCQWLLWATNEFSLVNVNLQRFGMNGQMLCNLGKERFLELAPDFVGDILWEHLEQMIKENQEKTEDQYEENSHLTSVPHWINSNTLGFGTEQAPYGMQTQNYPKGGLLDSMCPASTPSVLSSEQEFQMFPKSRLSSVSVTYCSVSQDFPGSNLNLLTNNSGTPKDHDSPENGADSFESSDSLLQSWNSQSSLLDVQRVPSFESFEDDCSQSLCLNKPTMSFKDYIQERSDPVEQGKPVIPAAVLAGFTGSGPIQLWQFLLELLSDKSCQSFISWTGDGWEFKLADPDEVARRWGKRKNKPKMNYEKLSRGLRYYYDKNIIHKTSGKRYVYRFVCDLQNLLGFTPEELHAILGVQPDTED
The note with it: protein: recombinant; tags: N-terminal GST; dsDNA, one strand shown. The method, boiled down: as §1

A further assay addresses T9, SPDEF (Homo sapiens, UniProt O95238 1-335).
T9 sequence: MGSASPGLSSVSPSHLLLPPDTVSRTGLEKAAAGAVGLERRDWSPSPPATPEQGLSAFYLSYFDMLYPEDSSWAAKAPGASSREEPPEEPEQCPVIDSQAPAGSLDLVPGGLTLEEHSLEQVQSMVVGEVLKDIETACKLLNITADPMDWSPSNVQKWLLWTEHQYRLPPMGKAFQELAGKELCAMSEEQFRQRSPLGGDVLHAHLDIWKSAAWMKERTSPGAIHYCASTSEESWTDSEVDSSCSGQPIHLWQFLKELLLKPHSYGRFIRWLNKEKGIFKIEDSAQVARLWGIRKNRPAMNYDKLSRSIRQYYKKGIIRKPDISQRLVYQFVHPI
The settings on record: protein: recombinant; tags: N-terminal GST; dsDNA, one strand shown. The method, boiled down:
as §1

Another assay deals with T10, ETV7 (Homo sapiens, UniProt Q9Y603 1-341).
T10 sequence: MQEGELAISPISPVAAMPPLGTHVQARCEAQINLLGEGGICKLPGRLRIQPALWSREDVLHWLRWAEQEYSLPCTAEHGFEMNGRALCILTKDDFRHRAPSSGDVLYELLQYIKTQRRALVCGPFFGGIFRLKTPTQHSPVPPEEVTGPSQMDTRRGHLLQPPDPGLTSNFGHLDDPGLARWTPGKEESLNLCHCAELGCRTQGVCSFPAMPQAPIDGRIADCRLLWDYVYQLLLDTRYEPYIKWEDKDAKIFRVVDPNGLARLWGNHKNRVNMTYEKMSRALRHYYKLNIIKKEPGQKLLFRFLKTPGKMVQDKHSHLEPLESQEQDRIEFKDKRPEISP
The settings on record: protein: recombinant; tags: N-terminal GST; dsDNA, one strand shown. The method, boiled down: as §1

For a further assay, the target named is T11, ELF5 (Homo sapiens, UniProt Q9UKW6-2 1-255).
T11 sequence: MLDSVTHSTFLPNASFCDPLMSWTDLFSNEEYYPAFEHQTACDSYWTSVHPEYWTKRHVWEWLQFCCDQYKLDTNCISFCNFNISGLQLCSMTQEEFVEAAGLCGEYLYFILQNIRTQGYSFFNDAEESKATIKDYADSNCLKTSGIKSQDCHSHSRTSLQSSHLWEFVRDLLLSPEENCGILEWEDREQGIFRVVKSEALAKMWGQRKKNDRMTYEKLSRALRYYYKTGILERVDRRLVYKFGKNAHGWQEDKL
The settings on record: protein: recombinant; tags: N-terminal GST; dsDNA, one strand shown. The method, boiled down: as §1

Another assay deals with T12, ETV3 (Homo sapiens, UniProt P41162-2 1-143).
T12 sequence: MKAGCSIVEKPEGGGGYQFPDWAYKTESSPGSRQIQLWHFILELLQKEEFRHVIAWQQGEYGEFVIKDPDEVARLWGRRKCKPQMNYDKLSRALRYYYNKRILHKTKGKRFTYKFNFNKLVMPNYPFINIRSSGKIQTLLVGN
The note with it: protein: recombinant; tags: N-terminal GST; dsDNA, one strand shown. The method, boiled down:
as §1

Another assay addresses ETV6 (Homo sapiens, UniProt P41212 1-452). The note with it: protein: recombinant; tags: N-terminal GST; dsDNA, one strand shown. Put shortly:
as §1

Sequence of ETV5 (P41161 whole entry): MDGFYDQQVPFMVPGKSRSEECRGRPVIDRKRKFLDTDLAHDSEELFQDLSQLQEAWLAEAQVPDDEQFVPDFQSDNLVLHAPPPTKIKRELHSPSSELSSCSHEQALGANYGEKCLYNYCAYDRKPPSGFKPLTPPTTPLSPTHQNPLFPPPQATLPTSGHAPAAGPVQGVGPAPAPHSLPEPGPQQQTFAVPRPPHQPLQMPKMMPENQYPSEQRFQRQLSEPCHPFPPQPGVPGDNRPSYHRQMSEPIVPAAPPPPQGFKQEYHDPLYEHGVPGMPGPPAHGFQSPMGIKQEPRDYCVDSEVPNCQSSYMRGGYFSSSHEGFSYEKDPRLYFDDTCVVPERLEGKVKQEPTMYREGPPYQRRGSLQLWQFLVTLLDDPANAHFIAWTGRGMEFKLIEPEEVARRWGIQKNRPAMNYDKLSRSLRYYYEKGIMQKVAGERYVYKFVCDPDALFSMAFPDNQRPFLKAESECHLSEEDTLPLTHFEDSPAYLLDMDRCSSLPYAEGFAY
Sequence of ETV1 (P50549 whole entry): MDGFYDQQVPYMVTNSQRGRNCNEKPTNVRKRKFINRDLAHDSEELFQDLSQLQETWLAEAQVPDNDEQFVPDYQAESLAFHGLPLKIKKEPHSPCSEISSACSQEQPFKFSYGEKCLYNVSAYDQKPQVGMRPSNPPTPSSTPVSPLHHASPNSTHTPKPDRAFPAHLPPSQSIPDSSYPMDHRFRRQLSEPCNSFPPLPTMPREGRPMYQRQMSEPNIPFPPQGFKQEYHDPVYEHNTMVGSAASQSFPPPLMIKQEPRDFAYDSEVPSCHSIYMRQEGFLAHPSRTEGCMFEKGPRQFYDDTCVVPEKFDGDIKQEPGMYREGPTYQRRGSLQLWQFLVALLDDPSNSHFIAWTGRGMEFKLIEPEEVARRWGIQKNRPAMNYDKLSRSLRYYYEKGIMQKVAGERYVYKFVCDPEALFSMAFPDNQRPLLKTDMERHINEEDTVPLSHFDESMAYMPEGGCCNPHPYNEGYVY
Sequence of ETV6 (P41212 whole entry): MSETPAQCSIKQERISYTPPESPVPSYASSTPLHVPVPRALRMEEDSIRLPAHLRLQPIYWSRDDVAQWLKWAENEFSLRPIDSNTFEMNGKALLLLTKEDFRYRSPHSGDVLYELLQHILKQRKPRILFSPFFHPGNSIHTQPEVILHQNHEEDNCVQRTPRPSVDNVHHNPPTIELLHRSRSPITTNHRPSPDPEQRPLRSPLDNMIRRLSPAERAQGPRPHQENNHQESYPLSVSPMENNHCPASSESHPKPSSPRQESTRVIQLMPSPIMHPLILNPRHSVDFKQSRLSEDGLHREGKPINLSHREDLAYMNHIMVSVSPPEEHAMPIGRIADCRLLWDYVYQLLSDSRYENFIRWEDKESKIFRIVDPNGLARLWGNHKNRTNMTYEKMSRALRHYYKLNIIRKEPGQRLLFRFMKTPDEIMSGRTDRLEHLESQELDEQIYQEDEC

In the case of CGTTCT, the binding signal is 1.45 fold enrichment (6-mer frequency, TF over GST control) in the assay with FEV; 1.45 fold enrichment (6-mer frequency, TF over GST control) with ETV5; 2.27 fold enrichment (6-mer frequency, TF over GST control) with HSF1; 1.45 fold enrichment (6-mer frequency, TF over GST control) with SPIC; 1.47 fold enrichment (6-mer frequency, TF over GST control) with ELF4; 1.43 fold enrichment (6-mer frequency, TF over GST control) with ELK4. In addition, the binding signal with ETV2 was 1.39 fold enrichment (6-mer frequency, TF over GST control); with ELF3, 1.4 fold enrichment (6-mer frequency, TF over GST control); in the assay with CRX it was 1.49 fold enrichment (6-mer frequency, TF over GST control); with ETV1, 1.37 fold enrichment (6-mer frequency, TF over GST control); in the assay with ERF it was 1.46 fold enrichment (6-mer frequency, TF over GST control); in the assay with ETV3L, 1.51 fold enrichment (6-mer frequency, TF over GST control). For the same sequence, the binding signal with ETS2 is 1.37 fold enrichment (6-mer frequency, TF over GST control); with SPDEF it was 1.44 fold enrichment (6-mer frequency, TF over GST control); with ETV7, 1.56 fold enrichment (6-mer frequency, TF over GST control); in the assay with ELF5, 1.44 fold enrichment (6-mer frequency, TF over GST control); in the assay with ETV3 it was 1.37 fold enrichment (6-mer frequency, TF over GST control); in the assay with ETV6 it was 1.47 fold enrichment (6-mer frequency, TF over GST control).
